The supplement of paper PMC6607015
Where a name gives a salt, the structure may show the parent alone.

Legend:
Details in all cases: compound concentration in added solution (µM; 5 µl added to 20 µl cells): 10; 18 h
[1] = system: A431; experiment: LBPA endosome anti-LBPA integrated intensity (sum per cell), Z-score; higher = more LBPA staining
Outline: (§1)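 The data are Z-scores, normalised in AcuityXpress, of integrated LBPA or filipin intensity in each cell, either whole-cell or restricted to LBPA endosomes. HeLa MZ or A431 cells, 3,500 per well in 20 µl, were seeded onto 5 µl of 10 µM compound solution in duplicate 384-well plates and incubated 18 h. Fixed cells were stained and imaged, with intensities extracted by MetaXpress segmentation.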

[2] = system: HeLa MZ; experiment: as above
Outline: as §1

[3] = system: A431; experiment: whole-cell filipin (free cholesterol) integrated intensity, Z-score; higher = more cholesterol staining
Outline: as §1

[4] = system: HeLa MZ; experiment: as above
Outline: as §1

[5] = system: A431; experiment: filipin (cholesterol) integrated intensity within LBPA endosomes, Z-score; higher = more cholesterol in LBPA endosomes
Outline: as §1

[6] = system: HeLa MZ; experiment: as above
Outline: as §1

| SMILES | LBPA endosome anti-LBPA integrated intensity (z-score) [1] | LBPA endosome anti-LBPA integrated intensity (z-score) [2] | whole-cell filipin (z-score) [3] | whole-cell filipin (z-score) [4] | filipin (z-score) [5] | filipin (z-score) [6] |
| --- | --- | --- | --- | --- | --- | --- |
| CCN(CC)CCOc1ccc(C(=C(Cl)c2ccccc2)c2ccccc2)cc1 [Clomiphene citrate (Z,E)] | 1.86 | 0.54 | 0.0851 | 1.03 | 2.72 | 3.06 |
| CCOC(=O)n1ccn(C)c1=S [Carbimazole] | -0.395 | 0.106 | -0.405 | -0.308 | -0.513 | -0.531 |
| CC=CC(=O)N(CC)c1ccccc1C [Crotamiton] | -0.66 | -1.3 | -0.358 | -0.316 | -0.501 | -0.424 |
| Cc1cc(C(C)(C)C)cc(C)c1CC1=NCCN1 [Xylometazoline hydrochloride] | -0.127 | 0.671 | 0.316 | 0.463 | 0.0924 | 0.303 |
| CCN(CC)CCN[C@@H](C(=O)OCCC(C)C)c1ccccc1 [Camylofine chlorhydrate] | -0.334 | 0.886 | -0.446 | -0.605 | -0.28 | 0.0537 |
| NC1CCN(c2c(F)cc3c(=O)c(C(=O)O)cn(C4CC4)c3c2Cl)C1 (configuration not stated) [Clinafloxacin] | -0.36 | 0.512 | -0.328 | -0.333 | -0.437 | -0.286 |
| CC(O)(P(=O)(O)O)P(=O)(O)O [Etidronic acid, disodium salt] | -0.428 | -0.376 | -0.14 | -0.368 | -0.461 | -0.4 |
| CN[C@@H]1[C@H](O[C@H]2[C@H](O[C@H]3[C@H](O)[C@@H](O)[C@H](NC(=N)N)[C@@H](O)[C@@H]3NC(=N)N)O[C@@H](C)[C@]2(O)CO)O[C@@H](CO)[C@H](O)[C@H]1O [Dihydrostreptomycin sulfate] | -0.602 | -1.07 | -1 | -0.938 | -0.56 | -0.704 |
| CNCCC=C1c2ccccc2C=Cc2ccccc21 [Norcyclobenzaprine] | 3.26 | 2.08 | 1.91 | 1.02 | 3.06 | 3.6 |
| O=C(O)c1ccccc1Nc1cccc(C(F)(F)F)c1 [Flufenamic acid] | -0.586 | -0.521 | -0.734 | -0.685 | -0.54 | -0.632 |
| OCCOCCN1CCN(C(c2ccccc2)c2ccc(Cl)cc2)CC1 (configuration not stated) [Hydroxyzine dihydrochloride] | 0.255 | 0.53 | 0.266 | -0.465 | 0.492 | 0.489 |
| COc1cc2nc(N3CCN(C(=O)C4COc5ccccc5O4)CC3)nc(N)c2cc1OC (configuration not stated) [Doxazosin mesylate] | 3.8 | 3.08 | 2.89 | 1.62 | 2.83 | 2.39 |
| CCc1c2c(nc3ccc(OC(=O)N4CCC(N5CCCCC5)CC4)cc13)-c1cc3c(c(=O)n1C2)COC(=O)[C@]3(O)CC [Irinotecan Hydrochloride] | 0.102 | 3.21 | 3.24 | 3.96 | 0.0471 | -0.0232 |
| C[C@]12C=CC(=O)C=C1CC[C@H]1[C@@H]3C[C@@H](O)[C@](O)(C(=O)CO)[C@@]3(C)C[C@H](O)[C@@]12F [Triamcinolone] | -0.203 | -0.607 | -0.346 | -0.264 | -0.211 | -0.572 |
| CC1=C(/C=C/C(C)=C/C=C/C(C)=C/C(=O)O)C(C)(C)CCC1 [Retinoic acid] | -0.177 | -0.508 | -0.103 | -0.698 | -0.286 | -0.43 |
| Cc1cccc(C)c1NC(=O)C(C)N (configuration not stated) [Tocainide hydrochloride] | -0.343 | -0.526 | 0.139 | -0.393 | -0.431 | -0.603 |
| Nc1nc(=O)c2nc(CNc3ccc(C(=O)N[C@@H](CCC(=O)O)C(=O)O)cc3)cnc2[nH]1 [Folic acid] | -0.628 | -1.15 | -0.811 | -0.635 | -0.597 | -0.671 |
| C/C=C(/C(=C/C)c1ccc(O)cc1)c1ccc(O)cc1 [Dienestrol] | -0.546 | -0.673 | -0.449 | -0.338 | -0.497 | -0.451 |
| NC(=O)c1cccnc1 [Nicotinamide] | -0.398 | -0.64 | -0.512 | -0.013 | -0.419 | -0.499 |
| CNCCC(Oc1ccccc1OC)c1ccccc1 (configuration not stated) [Nisoxetine hydrochloride] | -0.0713 | 0.75 | 0.38 | 0.302 | -0.0689 | -0.0239 |
| CN1CCOC(c2ccccc2)c2ccccc2C1 (configuration not stated) [Nefopam hydrochloride] | -0.544 | -0.0559 | -0.752 | -0.617 | -0.509 | -0.197 |
| CCCCC1C(=O)N(c2ccccc2)N(c2ccc(O)cc2)C1=O (configuration not stated) [Oxyphenbutazone] | -0.518 | -0.9 | 0.131 | 0.127 | -0.41 | -0.527 |
